# Values joined by “and” are separate entries in the source; they are usually repeats but may differ in a detail not shown here. Identical values can stand only once.
# What was measured:
# Conditions in all cases: Compound concentration 20.0 uM, Protein concentration 2.0 uM, Result type QC Liability
# [1] = biological target: Tyrosine-protein kinase ABL1 (Homo sapiens) (UniProt P00519)
# [2] = biological target: Cyclin-dependent kinase 2 (Homo sapiens) (UniProt P24941)
# [3] = biological target: Casein kinase I isoform delta (Homo sapiens) (UniProt P48730)
# [4] = biological target: Glycogen synthase kinase-3 beta (Homo sapiens) (UniProt P49841)
# [5] = biological target: Mitogen-activated protein kinase 1 (Homo sapiens) (UniProt P28482)
# [6] = biological target: T1, Aurora kinase A (Homo sapiens) (UniProt O14965)
# T1 sequence (whole entry): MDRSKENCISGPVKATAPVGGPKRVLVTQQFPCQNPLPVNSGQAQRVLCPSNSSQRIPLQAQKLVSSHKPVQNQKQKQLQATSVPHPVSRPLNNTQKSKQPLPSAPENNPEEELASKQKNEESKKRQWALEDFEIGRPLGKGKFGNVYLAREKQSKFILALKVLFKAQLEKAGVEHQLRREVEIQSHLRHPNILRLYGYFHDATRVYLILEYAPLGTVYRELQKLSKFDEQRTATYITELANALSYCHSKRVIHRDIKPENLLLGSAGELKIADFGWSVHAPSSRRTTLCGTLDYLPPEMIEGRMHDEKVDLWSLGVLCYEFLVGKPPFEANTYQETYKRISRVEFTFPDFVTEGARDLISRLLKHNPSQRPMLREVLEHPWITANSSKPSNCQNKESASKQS
# Sequence of Glycogen synthase kinase-3 beta (Homo sapiens) (P49841 whole entry, looked up): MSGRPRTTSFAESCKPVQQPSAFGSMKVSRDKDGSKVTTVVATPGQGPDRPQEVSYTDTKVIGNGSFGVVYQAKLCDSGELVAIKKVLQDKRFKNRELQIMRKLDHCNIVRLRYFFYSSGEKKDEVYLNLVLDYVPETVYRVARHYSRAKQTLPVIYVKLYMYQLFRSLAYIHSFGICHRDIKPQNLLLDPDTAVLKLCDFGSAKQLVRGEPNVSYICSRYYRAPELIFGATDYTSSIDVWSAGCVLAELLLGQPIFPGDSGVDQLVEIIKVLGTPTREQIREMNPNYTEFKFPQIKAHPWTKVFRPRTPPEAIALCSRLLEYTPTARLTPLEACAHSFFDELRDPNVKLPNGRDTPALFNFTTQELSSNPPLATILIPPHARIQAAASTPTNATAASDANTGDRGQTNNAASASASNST
# Sequence of Tyrosine-protein kinase ABL1 (Homo sapiens) (P00519 whole entry): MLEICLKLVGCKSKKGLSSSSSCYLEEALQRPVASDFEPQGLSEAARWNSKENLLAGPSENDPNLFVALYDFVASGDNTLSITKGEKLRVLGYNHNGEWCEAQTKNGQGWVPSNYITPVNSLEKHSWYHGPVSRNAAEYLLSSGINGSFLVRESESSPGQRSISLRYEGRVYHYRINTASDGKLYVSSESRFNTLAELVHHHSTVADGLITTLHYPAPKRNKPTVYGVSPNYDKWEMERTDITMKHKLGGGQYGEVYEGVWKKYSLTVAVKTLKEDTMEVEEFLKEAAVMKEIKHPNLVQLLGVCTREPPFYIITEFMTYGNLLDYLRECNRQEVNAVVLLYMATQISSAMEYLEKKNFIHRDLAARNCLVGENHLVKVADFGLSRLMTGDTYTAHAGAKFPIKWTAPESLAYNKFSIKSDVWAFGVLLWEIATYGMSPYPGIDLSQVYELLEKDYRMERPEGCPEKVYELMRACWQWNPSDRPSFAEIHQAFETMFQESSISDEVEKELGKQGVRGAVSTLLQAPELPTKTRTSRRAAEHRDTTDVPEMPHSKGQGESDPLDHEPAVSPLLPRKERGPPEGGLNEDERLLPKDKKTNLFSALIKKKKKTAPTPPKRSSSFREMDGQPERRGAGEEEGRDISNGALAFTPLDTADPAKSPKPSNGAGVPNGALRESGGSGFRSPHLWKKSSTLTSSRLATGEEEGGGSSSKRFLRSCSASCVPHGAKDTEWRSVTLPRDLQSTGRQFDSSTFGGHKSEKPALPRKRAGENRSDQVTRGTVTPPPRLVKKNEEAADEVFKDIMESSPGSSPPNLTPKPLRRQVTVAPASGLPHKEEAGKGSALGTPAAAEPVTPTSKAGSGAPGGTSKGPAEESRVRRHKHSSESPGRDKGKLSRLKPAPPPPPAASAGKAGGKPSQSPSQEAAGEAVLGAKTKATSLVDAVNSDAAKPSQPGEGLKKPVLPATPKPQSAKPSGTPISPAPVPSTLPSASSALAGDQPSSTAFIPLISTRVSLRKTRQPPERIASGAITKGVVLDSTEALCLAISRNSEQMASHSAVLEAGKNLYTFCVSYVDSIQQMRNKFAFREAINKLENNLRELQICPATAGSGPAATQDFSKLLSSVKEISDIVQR
# Sequence of Casein kinase I isoform delta (Homo sapiens) (P48730 whole entry, looked up, canonical isoform): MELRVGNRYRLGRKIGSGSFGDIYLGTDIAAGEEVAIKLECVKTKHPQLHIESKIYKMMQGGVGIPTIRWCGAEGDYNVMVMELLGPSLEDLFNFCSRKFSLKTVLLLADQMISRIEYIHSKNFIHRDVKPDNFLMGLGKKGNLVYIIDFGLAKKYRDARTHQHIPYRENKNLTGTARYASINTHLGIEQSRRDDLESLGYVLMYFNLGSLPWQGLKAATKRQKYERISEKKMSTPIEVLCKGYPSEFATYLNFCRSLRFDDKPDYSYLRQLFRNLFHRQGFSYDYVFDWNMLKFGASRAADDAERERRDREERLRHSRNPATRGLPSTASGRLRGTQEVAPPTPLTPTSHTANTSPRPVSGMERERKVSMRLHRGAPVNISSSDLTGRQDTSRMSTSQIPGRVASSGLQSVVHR
# Sequence of Mitogen-activated protein kinase 1 (Homo sapiens) (P28482 whole entry): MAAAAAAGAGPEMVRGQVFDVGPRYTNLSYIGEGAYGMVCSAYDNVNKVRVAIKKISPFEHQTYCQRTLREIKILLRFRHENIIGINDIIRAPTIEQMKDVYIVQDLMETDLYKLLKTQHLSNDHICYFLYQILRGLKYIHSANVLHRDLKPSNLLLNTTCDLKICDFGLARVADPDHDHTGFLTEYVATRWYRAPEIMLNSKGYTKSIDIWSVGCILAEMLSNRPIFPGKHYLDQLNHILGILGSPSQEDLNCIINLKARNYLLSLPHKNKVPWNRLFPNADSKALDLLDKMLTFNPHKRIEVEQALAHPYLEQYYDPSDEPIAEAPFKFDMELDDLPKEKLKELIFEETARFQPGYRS
Compound,ΔTm [1],ΔTm [2],ΔTm [3],ΔTm [4],ΔTm [5],ΔTm [6]
COCc1c(-c2cc3cc(C)cc(OC)c3s2)c2c(N)ncnn2c1CN[C@@H]1CCNC1=O,2.45 °C,0.59 °C,0.29 °C,-0.7 °C,0.28 °C,3.49 °C
CS(C)(=O)=Nc1ccc(-c2ccc(-c3nc4[nH]c(O[C@@H]5CO[C@H]6[C@@H]5OC[C@H]6O)nc4cc3Cl)cc2)cc1,1.8 °C,0.06 °C,0.3 °C,-0.22 °C,0.83 °C,0.34 °C
CSc1ccc(C(=O)/C=C/c2cc(C)c(OC(C)(C)C(=O)O)c(C)c2)cc1,1.1 °C,0.59 °C,0.61 °C,0.69 °C,0.07 °C,4.96 °C
COc1cc(C(N)=O)ccc1Nc1ncc2c(n1)N(CCC(C)C)[C@H](C)C(=O)N2C,1.42 °C,-0.37 °C,0.51 °C,0.01 °C,-6.61 °C,-0.69 °C
O=C(NCc1ccc(F)cc1)C1CCN(S(=O)(=O)c2cc(Cl)cc(Cl)c2)CC1,0.04 °C,-0.1 °C,0.71 °C,-0.45 °C,0 °C,0.52 °C
COc1cc(-c2cncc(-c3ccc(N4CCN(C(C)C)CC4)cc3)c2C)cc(F)c1C(N)=O,1.79 °C,0.61 °C,0.92 °C,1.06 °C,0.21 °C,-0.31 °C
CCO[C@H](COc1ccc(C(F)(F)F)cc1)CSc1ccc(OCC(=O)O)c(C)c1,0.26 °C,0.43 °C,0.11 °C,-0.41 °C,0.32 °C,-1.04 °C
Cc1cc(SCc2sc(-c3ccc(C(F)(F)F)cc3)nc2C)ccc1OCC(=O)O,0 °C,0.3 °C,1.18 °C,-1.11 °C,0.57 °C,-2.58 °C
O=C(Nc1ccc(Cl)c(-c2ccccn2)c1)c1cccc(COc2ccc(Br)cc2CNCCO)c1,0.35 °C,-0.21 °C,0.55 °C,-0.89 °C,-0.69 °C,-0.51 °C
CC(C)N(C(=O)C1CCOCC1)c1cc(F)c(Oc2ncc(Cn3nccn3)cc2C(F)(F)F)cc1C(=O)O,-0.75 °C,0.2 °C,0.07 °C,-0.83 °C,-0.07 °C,-0.1 °C
CNc1ncc2cc(-c3ccc(-c4cccc(C)n4)cc3Cl)c(=O)n(C[C@H]3OC[C@H](N)CO3)c2n1,5.88 °C,1.85 °C,1.07 °C,0.45 °C,-0.4 °C,8.51 °C
CNC(=O)c1ccc2c(c1)ncn2-c1ccc(CC(=O)OC(C)(C)C)cc1,4.4 °C,0.07 °C,-0.01 °C,-0.5 °C,0.2 °C,0.99 °C
Nc1c(CC(=O)O)cccc1C(=O)c1ccc(Br)cc1,1.3 °C,0.36 °C,0.21 °C,0.59 °C,0.2 °C,0.08 °C
COCCCS(=O)(=O)c1cc(C)c(-c2ccc(F)c3c2CC[C@H]3Oc2ccc3c(c2)OC[C@H]3CC(=O)O)c(C)c1,0.43 °C,0 °C,0.06 °C,0 °C,0 °C,-0.86 °C
C[S+](C)[O-],0 °C (2×) and 0.21 °C,0 °C (2×) and 0.78 °C,0 °C (2×) and 0.01 °C,0 °C (2×) and -0.51 °C,0 °C (2×) and 0.53 °C,0 °C (2×) and 0.05 °C
COC(=O)Nc1nc2c(s1)-c1c(c(-c3cccnc3)nn1-c1ccc(C3(N(C)C)CC3)cc1)CC2,0.57 °C,0.64 °C,-0.25 °C,-0.71 °C,0.36 °C,-0.79 °C
COc1cc(C(=O)NC2CCN(C)CC2)ccc1Nc1ncc(C(F)(F)F)c(NCc2ccc(C)cc2N(C)S(C)(=O)=O)n1,0.73 °C,0.29 °C,1.1 °C,-0.29 °C,3.52 °C,5.17 °C
CCOC(=O)N1CCC(CN(Cc2ccc(Cl)cc2)Cc2ccc([N+](=O)[O-])s2)C1 (configuration not stated),0.47 °C,0.83 °C,1.17 °C,-0.64 °C,0.21 °C,-0.41 °C
NC(=O)OC[C@H](NC(=O)Cn1nc(-c2ccc(Cl)cc2)n(C[C@H](O)C(F)(F)F)c1=O)c1cccc(C(F)(F)F)c1,1.4 °C,1.62 °C,0.82 °C,2.1 °C,1.35 °C,0.82 °C
Cc1cccc(CC(=O)N2CCc3c2ccc(-c2cn(C)c4ncnc(N)c24)c3F)n1,2.48 °C,0.14 °C,0.49 °C,-0.92 °C,0.15 °C,0.37 °C
CCN1C(=O)c2cc(C)ccc2N(C)c2ncccc21,-0.36 °C,0.32 °C,0.14 °C,-0.36 °C,0.23 °C,0.08 °C
COc1cc(C(=O)NCCOCCOCCOCC(=O)N[C@H](C(=O)N2C[C@H](O)C[C@H]2C(=O)NCc2ccc(-c3scnc3C)cc2)C(C)(C)C)ccc1Nc1ncc(C(F)(F)F)c(Oc2cccc3c2C(=O)CC3)n1,-0.62 °C,-0.81 °C,0.41 °C,0 °C,-8.23 °C,1.75 °C
CCCc1c(OCCCOc2ccc(OCC(=O)O)cc2)ccc(C(C)=O)c1O,0.08 °C,-0.16 °C,1.18 °C,-0.07 °C,-0.16 °C,-1.56 °C
N#CN1CC[C@H](C(=O)Nc2nc3c(s2)CN(C(=O)CN=[N+]=[N-])CC3)C1,0.16 °C,0.34 °C,0.24 °C,-0.2 °C,0.64 °C,-0.99 °C
CN1CCN(c2ccnc(NCCc3ccccc3)n2)CC1,0.08 °C,0.11 °C,0.22 °C,-0.49 °C,0.69 °C,-0.92 °C
C/C(=C\C(=O)Nc1ccccc1C(=O)O)c1ccc2ccccc2c1,-0.72 °C,-0.23 °C,0.09 °C,0 °C,0.8 °C,1.85 °C

Compound,ΔTm [1],ΔTm [2],ΔTm [3],ΔTm [4],ΔTm [5],ΔTm [6]
C[S+]([O-])c1ccc(-c2nc(-c3cccc(I)c3)c(-c3ccncc3)[nH]2)cc1 (configuration not stated),0.33 °C,-0.2 °C,2.61 °C,5.08 °C,-1.08 °C,-1.53 °C
Cc1c(CN2CCC3(CC2)CN(c2ncnc4sc(CC(F)(F)F)cc24)C3)ccc2c1cc(C#N)n2CC(N)=O,0.27 °C,-0.01 °C,0.92 °C,0.64 °C,0.12 °C,0.16 °C
Nc1ncnc2c1c(COc1cccc(Cl)c1)nn2C1CCOCC1,1.95 °C,0.26 °C,3.79 °C,0.11 °C,0.21 °C,-4.79 °C
CC(=O)c1c(C)c2cnc(Nc3ccc(N4CCNCC4)cn3)nc2n(C2CCCC2)c1=O,0.35 °C and -0.02 °C,1.06 °C and 0.93 °C,0.19 °C and 0.01 °C,0.23 °C and 0.63 °C,0.09 °C and 0.31 °C,-0.85 °C and 0.31 °C
O=C(N[C@H]1CCC[C@H](CO)C1)C1CCN(c2nc3cc(Cl)c(-c4ccc(Cl)cc4)cc3o2)CC1,1.38 °C,-3.19 °C,-6.76 °C,1.1 °C,-10.4 °C,-2.13 °C
C[C@@H](Oc1cc(-n2cnc3ccc(OC4CCN(C)CC4)cc32)sc1C(N)=O)c1ccccc1Cl,1.32 °C,-0.97 °C,0.23 °C,1.25 °C,0.3 °C,0.44 °C
Nc1ncc2c(n1)-c1c([nH]c3ccc(C4=CCOCC4)cc13)CCC2,0.44 °C,1.02 °C,2.29 °C,0.71 °C,-0.03 °C,1.93 °C
COc1cc(-c2cncc(-c3ccc(N4CCN(C(C)C)CC4)cc3)c2C)cc(F)c1C(=O)N1CCCC1,0.7 °C,0.41 °C,0.26 °C,-0.59 °C,0.53 °C,-0.62 °C
NC(=O)C1CCCc2c1[nH]c1ccc(Cl)cc21 (configuration not stated),0.05 °C,0.79 °C,0.23 °C,-0.8 °C,0.44 °C,0.7 °C
CCNC(=O)c1ccc2c(c1)NC(=O)/C2=C(\Nc1ccc(CN(C)C)cc1)c1ccccc1,3.61 °C and 1.55 °C,0.83 °C and 0.42 °C,0.37 °C and -0.02 °C,0.19 °C and -0.61 °C,0.2 °C and 0.17 °C,1.4 °C and 0 °C
Cc1cc(=O)oc2cc(NC(=O)[C@H](Cc3ccc(I)cc3)NC(=O)[C@H]3N[C@@H]4CC[C@H]3C4)ccc12,0 °C,-0.62 °C,0.37 °C,-0.08 °C,0.09 °C,-0.48 °C
O=C(CNCc1cc2ccccc2[nH]1)N[C@H]1CC[C@@H](c2nc3ccccc3[nH]2)CC1,0.13 °C,0.52 °C,0.18 °C,-0.57 °C,0.34 °C,-0.41 °C
Cc1ccc(NS(=O)(=O)c2ccc3c(c2)C2C=CCC2C(c2ccc(C(=O)O)cc2)N3)cc1C (configuration not stated),-0.61 °C,1.5 °C,0.36 °C,-1.27 °C,-3.84 °C,-2.29 °C
NC(=O)c1ccccc1Nc1nc(-c2ccc(N3CCOCC3)cc2)cc2ncccc12,7.91 °C,1.53 °C,3.01 °C,2.43 °C,0.67 °C,10.1 °C
CCCCCCCC/C=C\CCCCCCCC(=O)NCCO,-1.47 °C,-0.92 °C,-0.85 °C,-2.08 °C,-1.79 °C,-2.91 °C
CC(=O)Nc1cccc(-n2c(=O)n(C3CC3)c(=O)c3c(Nc4ccc(I)cc4F)n(C)c(=O)c(C)c32)c1,-0.1 °C,0.48 °C,0.23 °C,-0.51 °C,0.29 °C,-0.21 °C
Cc1cc(S(=O)(=O)N2CC(C)(C)c3cc(-c4ccc(C(F)(F)F)cc4)ccc32)ccc1OCC(=O)O,0 °C,-2.88 °C,-0.16 °C,-5.32 °C,-9.76 °C,-1.56 °C
N=C(N)NCCC[C@@H](NC(=O)C(c1ccccc1)c1ccccc1)C(=O)NCc1ccc(CNC(N)=O)cc1,0.37 °C,0.62 °C,0.21 °C,-0.25 °C,0.26 °C,0.1 °C
COCCOCn1c(S(C)(=O)=O)nc2c1c(=O)n(C)c(=O)n2C,0.21 °C,0.39 °C,-0.13 °C,-0.24 °C,-0.83 °C,0.11 °C
COc1cccc(Cn2cc(C(=O)Nc3ccc(C)c(S(=O)(=O)N4CCOCC4)c3)c(-c3ccc(C)cc3)n2)c1,4.84 °C,3.65 °C,-0.33 °C,1.92 °C,-3.66 °C,3.73 °C
CCCCCCCN(CCc1ccc(SC(C)(C)C(=O)O)cc1)C(=O)Nc1ccc(F)cc1F,0.48 °C,0 °C,0.48 °C,-1.12 °C,-0.08 °C,-1.93 °C
C[C@@H]1COCCN1c1cc(=O)n2c(n1)N(Cc1cncc(Cl)c1)[C@H](C(F)(F)F)CC2,0.53 °C,0.54 °C,0.16 °C,0.4 °C,0.34 °C,-0.23 °C
CCN(CC)C(=O)C1CN2CCc3cc(OC)c(OC)cc3C2CC1OC(C)=O (configuration not stated),-0.43 °C,0.69 °C,-0.03 °C,-1.02 °C,0.11 °C,-0.04 °C
CC(=O)c1c(C)c2cnc(Nc3ccn(C)n3)nc2n(C2CCCC2)c1=O,-0.44 °C,-0.29 °C,-0.59 °C,2.32 °C,0.48 °C,0.47 °C
C#Cc1cnc2[nH]cc(-c3cccc4c3CCN4C(=O)[C@@H]3CCCN3C#N)c2c1,5.17 °C,1.31 °C,2.51 °C,2.99 °C,0.55 °C,4.94 °C
CN(C)C(=O)c1sc2nc(N3CCC(S(C)(=O)=O)CC3)cc(C(F)(F)F)c2c1N,-0.62 °C and 1 °C,0.58 °C and 0.19 °C,0.2 °C and 0.17 °C,-0.24 °C and -0.54 °C,-0.76 °C and 0.56 °C,-0.67 °C and 0 °C

# From ChEMBL document CHEMBL5308504, “Tm Shift (DSF) assay results for EUbOPEN Chemogenomics Library” (2023)
